Reference: PubChem BioAssay (NCI)
This is part of a sample that, as a whole, favours compounds with a hit. Of some 83,000 tested, about 20% had one in any assay.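 Growth was measured after 48 h exposure to one concentration of compound in 96-well plates. Values under 10 count as active.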 Values without a mark were called inactive. Activity calls are given as the source filed them.

Columns and labels:
Test in all cases: NCI-60 one-dose screen, 48 h (100 = growth as untreated, 0 = no growth, -100 = all killed)
SK-MEL-2 melanoma = details: 10 µM unless noted
EKVX NSCLC = details: 10 µM unless noted
SN12C renal = details: 10 µM unless noted
UO-31 renal = details: 10 µM unless noted
TK-10 renal = details: 10 µM unless noted
ACHN renal = details: 10 µM unless noted
CAKI-1 renal = details: 10 µM unless noted
A498 renal = details: 10 µM unless noted
CCRF-CEM leukemia = details: 10 µM unless noted
MOLT-4 leukemia = details: 10 µM unless noted
SR leukemia = details: 10 µM unless noted
RPMI-8226 leukemia = details: 10 µM unless noted
OVCAR-8 ovarian = details: 10 µM unless noted
OVCAR-5 ovarian = details: 10 µM unless noted
OVCAR-4 ovarian = details: 10 µM
SK-OV-3 ovarian = details: 10 µM unless noted
IGROV1 ovarian = details: 10 µM unless noted
OVCAR-3 ovarian = details: 10 µM unless noted
NCI/ADR-RES ovarian = details: 10 µM unless noted
HS 578T breast = details: 10 µM unless noted

Row | Compound | growth (SK-MEL-2 melanoma) | growth (EKVX NSCLC) | growth (SN12C renal) | growth (UO-31 renal) | growth (TK-10 renal) | growth (ACHN renal) | growth (CAKI-1 renal) | growth (A498 renal) | growth (CCRF-CEM leukemia) | growth (MOLT-4 leukemia) | growth (SR leukemia) | growth (RPMI-8226 leukemia) | growth (OVCAR-8 ovarian) | growth (OVCAR-5 ovarian) | growth (OVCAR-4 ovarian) | growth (SK-OV-3 ovarian) | growth (IGROV1 ovarian) | growth (OVCAR-3 ovarian) | growth (NCI/ADR-RES ovarian) | growth (HS 578T breast)
1 | COc1ccc(CC(C#N)c2ccc(Cl)cc2)cc1 (centres undefined) | 80% | 90% | 99.7% | 102% | 109% | 102% | 68.9% | 49.7% | 76.5% | 72.7% | 36.3% | 85% | 99% | 82.9% | 103% | 89.3% | 68.8% | 77.2% | 42.5% | –
2 | O=C1CC(c2ccccc2)Cc2nc3ccc(Cl)cc3cc21 (centres undefined) | 57.1% | 30.2% | 28.3% | 35% | 71.2% | 30.8% | 29.2% | -17.4% (active) | 10.4% | 11.6% | 13% | 29.7% | 22.4% | 26.4% | 48.7% | 47.2% | 16.5% | -29.1% (active) | 7.96% (active) | –
3 | Cc1ccccc1OC(=O)c1cccc(Cl)c1 | 103% | 99.2% | 110% | 80.2% | 108% | 107% | 109% | 90.5% | 98% | -16.3% (active) | 97.3% | 98.8% | 112% | 104% | 112% | 137% | 104% | 109% | 108% | –
4 | COc1ccc2[nH]c(C(=O)N3CCN(C(=O)OCc4ccc5c(Br)cc(Br)c(O)c5n4)CC3)cc2c1 | -89.5% (active) | -76% (active) | -86.8% (active) | -100% (active) | -99.5% (active) | -100% (active) | -96% (active) | -97% (active) | -11.8% (active) | -22.3% (active) | 4.37% (active) | -38.9% (active) | -73.2% (active) | -89.3% (active) | -85.2% (active) | -70.7% (active) | -90.7% (active) | – | -17.4% (active) | -22.5% (active)
5 | CC1(C)S[C@@H]2[C@H](NC(=O)[C@H](C(=O)O)c3cccs3)C(=O)N2[C@H]1C(=O)O | 98.2% | 93.1% | 104% | 85.6% | 103% | 95.2% | 93.2% | 118% | 105% | 125% | 102% | 117% | 98.7% | 100% | 112% | 105% | 109% | 111% | 102% | –
6 | CCN(CC)CCCCCCNc1cccc2cc(Br)cnc12 | 21.7% | 93.1% | 104% | 61% | 58.7% | 104% | 62.3% | 86.3% | 57% | 9.09% (active) | 28.4% | 68% | 80.2% | 117% | 87.5% | 111% | 60% | 84.2% | 79.9% | –
7 | c1ccc2c(c1)CN(CCCN1CCOCC1)C2 | 105% | 100% | 96.6% | 93.1% | 95.4% | 100% | 87.2% | 101% | 102% | 103% | 97.8% | 95.5% | 102% | 99.1% | 102% | 102% | 101% | – | 98.7% | 109%
8 | CCCCCN(CCCCC)CCCCCCCCN1CCCc2ccccc21 | 89.7% | 76.7% | 89.7% | 62% | 89% | 91.1% | 54.8% | 114% | 81.7% | 27.7% | 21.5% | 84.1% | 89.1% | 107% | 95.9% | 106% | 76.4% | 72.1% | 92.2% | –
9 | CCOc1ccccc1/C=N\Nc1ccc(S(=O)(=O)c2ccc(N/N=C/c3ccccc3OCC)cc2)cc1 | 103% | 90.7% | 93.5% | 66.5% | 126% | 88.7% | 67.2% | 113% | 94.7% | 80.8% | 94.8% | 81.3% | 93.1% | 95% | 96.6% | 87.6% | 76% | – | 92.8% | -24.9% (active)
10 | O=C(Nc1ccc(F)cc1)c1ccccc1 | 106% | 101% | 102% | 94.3% | 95.7% | 101% | 91.6% | 92.4% | 100% | 97.8% | 88.8% | 102% | 105% | 105% | 100% | 112% | 110% | – | 98.9% | 107%
11 | O=C1CC(c2ccccc2)Cc2nc3ccc(Br)cc3cc21 (centres undefined) | 45.2% | 36.3% | 32.2% | 41.4% | 73.4% | 34.3% | 30.7% | -12.4% (active) | 8.51% (active) | 10.5% | 13.1% | 50% | 24.1% | 27.2% | 47% | 47.6% | 22% | -28.4% (active) | 17.1% | –
12 | CCCC[C@@H](C=O)NC(=O)[C@H](CC(C)C)NC(=O)[C@H](CC(C)C)NC(=O)OCc1ccccc1 | 13.4% | -14.2% (active) | 2.11% (active) | 23.8% | -20.2% (active) | 25.3% | 4.61% (active) | -47.6% (active) | -26.5% (active) | -11.7% (active) | -24.4% (active) | -10.2% (active) | 18.8% | -34.5% (active) | 10.8% | 38.2% | 8.93% (active) | -29.1% (active) | -2.88% (active) | –
13 | COc1ccc(/C=C/C(=C/c2c(O)[nH]c3cc(Br)ccc23)N=O)cc1 | 140% | 108% | 102% | 88.5% | 148% | 110% | 93.1% | 93.6% | 104% | 104% | 70.2% | 123% | 104% | 110% | 101% | 114% | 103% | 114% | 111% | –
14 | COc1cc2c(cc1OCCCCCOc1ccc(-n3c(C)nc4ccccc4c3=O)cc1)N=C[C@@H]1CCCN1C2=O | -8.38% (active) | -26.5% (active) | 12.7% | 2.91% (active) | -28.2% (active) | 9.23% (active) | 4.3% (active) | -71.9% (active) | -38.3% (active) | -31.2% (active) | -25.4% (active) | -35% (active) | 9.85% (active) | 10.5% | -27.8% (active) | -0.258% (active) | -28.7% (active) | -15.8% (active) | -14.6% (active) | –
15 | CCOC(=O)C(c1ccccc1)N1C(=O)c2ccccc2C1=O (centres undefined) | 104% | 91.4% | 104% | 91.4% | 106% | 102% | 86.4% | 89.3% | 102% | 101% | 115% | 98% | 99.7% | 99.7% | 97.7% | 95.4% | 96.5% | – | 99.3% | 92.3%
16 | Cc1nn(-c2ccccc2)c(N2CCOCC2)c1-c1nc2ccc([N+](=O)[O-])cc2[nH]1 | 110% | 106% | 95.2% | 81.4% | 100% | 105% | 80% | 76.3% | 92.6% | 85.7% | 87.2% | 97.6% | 102% | 108% | 98.9% | 135% | 111% | 110% | 105% | –
